Compound activity from PubChem BioAssay.
The sample as a whole holds a higher share of hits than the screen did.
TbREL1 inh: TbREL1 RNA ligase inhibitors, primary screen, biochemical, FRET fluorescence; inhibition, % at 9.66 µM; TbREL1 RNA ligation; AID 1117264, 2014; RNA-editing ligase 1, mitochondrial (Trypanosoma brucei brucei), P86926; 89,000 tested, 0.49% active;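 active means inhibition above the mean inhibition across all screened compounds plus 3 SD, cut at about 11% in these data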;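 further: 0% = plate median of test wells and 100% = NSC42067 control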
Target sequence (P86926 whole entry, looked up): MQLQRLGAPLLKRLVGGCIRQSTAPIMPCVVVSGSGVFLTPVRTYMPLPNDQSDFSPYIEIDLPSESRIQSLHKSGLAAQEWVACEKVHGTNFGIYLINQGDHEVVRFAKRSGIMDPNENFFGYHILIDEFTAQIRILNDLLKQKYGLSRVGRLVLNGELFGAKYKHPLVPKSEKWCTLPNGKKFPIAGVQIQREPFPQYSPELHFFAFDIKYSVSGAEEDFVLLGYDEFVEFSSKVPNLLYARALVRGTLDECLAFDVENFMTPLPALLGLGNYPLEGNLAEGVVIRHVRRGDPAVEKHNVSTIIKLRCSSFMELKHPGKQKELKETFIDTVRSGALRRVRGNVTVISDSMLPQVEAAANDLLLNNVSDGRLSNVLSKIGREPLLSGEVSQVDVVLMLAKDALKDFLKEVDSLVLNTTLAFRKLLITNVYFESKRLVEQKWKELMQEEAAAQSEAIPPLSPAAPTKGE
TbREL1 conf: TbREL1 RNA ligase inhibitors, confirmation, biochemical, FRET fluorescence, triplicate; inhibition, % at 9.66 µM; 390 tested, 37% active; AID 1117282, 2014; TbREL1 RNA ligation; shares compounds with TbREL1 inh;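 active means mean inhibition across replicates above a set limit taken from the earlier primary screen, cut at about 11% in these data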;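 further: 0% = REL1 with substrate and DMSO and 100% = REL1 plus control inhibitor NSC42067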
An asterisk follows results filed as active.

SMILES | TbREL1 inh | others
COc1cc2ccc(=O)oc2c(O[C@@H]2O[C@H](CO)[C@@H](O)[C@H](O)[C@H]2O)c1O | -5.4
COc1ccc([C@H]2CC(=O)C=C(c3ccc4c(c3)OCO4)C2)cc1OC | 0.8
Cc1cc(Nc2ccccc2)n2nc(C)c(-c3ccccc3)c2n1 | 2.8
COCCN=C1N[C@@H](c2ccc(Br)cc2)C(C(=O)OC)=C(C)N1Cc1ccccc1 | 4.6
COC(=O)C1=C(C)N(Cc2ccccc2)C(=NCc2ccccc2)N[C@H]1c1cccc(F)c1 | 14.0* | TbREL1 conf=14.6*
O=C(CNS(=O)(=O)c1ccccc1)N1CCN(c2ccccn2)CC1 | 5.9
CC(C)Nc1nc(NCCOc2ccccc2)c2sccc2n1 | 13.5* | TbREL1 conf=7.1
O=C(N[C@H](Cc1ccccc1)C(=O)NCc1cccc2ccccc12)[C@H]1O[C@@H](n2ccc(=O)[nH]c2=O)[C@H](O)[C@@H]1O | -1.0
NC(Cc1ccc(C(F)(F)F)cc1)c1csc(Nc2nncc3ccccc23)n1 (configuration not stated) | 9.8
O=C1C(Cc2ccccc2)S/C(=N/N=C/c2ccco2)N1c1ccccc1 (configuration not stated) | -3.5
O=S(=O)(c1cccs1)N1CCN(c2cccc(Cl)c2)CC1 | 3.3
O=C(Nc1ccc(F)cc1)c1cccc2c1C(=O)N(Cc1ccccn1)C2 | -0.8
Cc1ccc(C(=O)NNC(=O)C2CCN(c3ncccn3)CC2)cc1 | 0.6
COc1ccccc1N(Cc1ccccc1)S(=O)(=O)c1cccc(C(=O)NC2CC(C)(C)NC(C)(C)C2)c1 | 11.1* | TbREL1 conf=13.8*
CCN(C(=O)CSc1nnc(-c2ccccc2)o1)c1c(N)n(Cc2ccccc2)c(=O)[nH]c1=O | 0.8
Cc1onc(-c2ccccc2)c1C(=O)NNC(=S)NC(=O)c1ccc2c(c1)OCO2 | -9.1
O=C(CN1c2cccc3cccc(c23)S1(=O)=O)Nc1ccccc1 | 0.0
O=C(NCCCO)c1ccc2nc(-c3ccco3)c(-c3ccco3)nc2c1 | 11.3* | TbREL1 conf=18.5*
O=Cc1ccc(-c2cccc(C(=O)O)c2)o1 | 1.4
CC(=O)NCCNC(=O)C1(C)Cc2c(-c3cccc(C(N)=O)c3)ccnc2O1 (configuration not stated) | 13.7* | TbREL1 conf=5.3
CS(=O)(=O)c1ccc(C(=O)Nc2nc(-c3ccco3)c(-c3ccco3)s2)cc1 | 82.2* | TbREL1 conf=6.3
CCN=C1NC(c2ccc(C(F)(F)F)cc2)C(C(=O)OC)=C(C)N1Cc1cccc(C(F)(F)F)c1 (configuration not stated) | 7.2
COc1ccc2[nH]cc(C(O)CN3CCC(C(N)=O)CC3)c2c1 (configuration not stated) | 4.0
Cc1ccc(CNC(=O)CC(C)S(=O)(=O)c2cc3c(cc2C)NC(=O)CO3)cc1 (configuration not stated) | 0.3
COc1cc2[nH]c(=S)n(C3CCN(Cc4ccccc4)CC3)c(=O)c2cc1OC | -3.3
SMILES | TbREL1 inh | others
O=C(COC(=O)c1ccccn1)NC12CC3CC(CC(C3)C1)C2 | -0.2
COC(=O)C1=C(C)N(Cc2ccccc2C(F)(F)F)C(=NCc2ccc(OC)cc2)NC1c1ccc(Cl)cc1 (configuration not stated) | 11.8* | TbREL1 conf=16.5*
Nc1nc(NC(=O)CCCC(=O)O)nn1-c1ccccc1 | 3.1
O=C(C1=C[C@@H](C2CC2)C[C@@H](OCCCCO)O1)N1CCOCC1 | -0.5
COc1ccccc1C(C(=O)c1ccccc1)c1ccc2ccccc2c1 (configuration not stated) | 3.2
COC(=O)C1=C(C)N(Cc2ccccc2C(F)(F)F)C(=NCc2ccc(C(F)(F)F)cc2)NC1c1ccc(Cl)cc1 (configuration not stated) | 11.9* | TbREL1 conf=18.1*
O=C(O)c1ccccc1-c1ccccc1C(=O)NNc1ccccc1 | 0.8
Cn1cc(C(=O)N/N=C/C(Br)=C\c2ccccc2)ccc1=O | -3.3
CSCCCNC(=S)N1CCN(c2ccc(C(C)=O)cc2)CC1 | -2.5
O=C1CCN(S(=O)(=O)c2ccc(Cl)cc2)CC1 | 1.3
Nc1ccc2c(c1)C(=O)C(=O)c1ccccc1-2 | 61.0* | TbREL1 conf=87.0*
O=C(Cc1ccc(NC(=O)C2CCCN(C(=O)C3CCC3)C2)cc1)Nc1cccc(C(=O)N2CCCC2)c1 (configuration not stated) | -1.4
CCOC(=O)c1ccc(NC(=S)N2CCN(CCN=CC3=C(O)CC(C)(C)CC3=O)CC2)cc1 | -1.8
CSc1ccc(S(=O)(=O)NCC(=O)OCC(=O)N(C)CC(=O)Nc2ccccc2Cl)cc1[N+](=O)[O-] | -0.7
CCC(=O)Nc1ccc(C(=O)NNC(=O)c2ccccc2)cc1 | 6.1
CC(=O)c1ccc(N2C(=O)NC3(CCCCC3)C2=O)cc1 | -0.8
C=C[C@@]1(C)CCC(/C(C)=C/C=C/C(C)(C)O)C[C@@H]1C(=C)C (some centres not stated) | -3.3
O=C(C[n+]1cc2ccccc2c2ccccc21)c1ccccc1 | 13.1* | TbREL1 conf=9.4
C/C(CC(=O)Nc1ccccn1)=N\NC(=O)c1ccccc1O | 22.3* | TbREL1 conf=5.2
CC(C)[C@H](NC(=O)c1ccccc1)C(=O)Nc1cccc(S(=O)(=O)N2CCOCC2)c1 | 1.3
O=C(CN1CCCCC1)Nc1ccc(S(=O)(=O)N2CCCCCC2)cc1 | -2.9
Cc1sc2ncn(CC(=O)NCCCC(=O)N3CCN(c4ccccc4)CC3)c(=O)c2c1C | -2.5
CCC(C)CNC(=O)c1cn(C(C)c2ccccc2)nn1 (configuration not stated) | -0.8
